The full ranking holds about 110,000 compounds; the median of “z-score” is about -0.1, and the highest 2% start at about 2. The sample as a whole holds a higher share of the highest values than the screen did. Active and inactive are the calls of the source.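 Rule for the calls: active = z-score in the third read window above 3 or below -3; inactive = the rest.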
Molecular target: Metabotropic glutamate receptor 8 (Rattus norvegicus) (UniProt P70579)
Assay: rat mGluR8 modulators via GIRK flux, primary screen, cell-based, thallium flux, HTS (AID 488969)
Conditions: HEK293 rat mGluR8, GIRK (G protein-gated inwardly rectifying potassium channel) thallium flux, FluoZin2; at 10 µM; stronger effect = higher value; submaximal glutamate (EC20) added with thallium

Sequence of Metabotropic glutamate receptor 8 (Rattus norvegicus) (P70579 whole entry, looked up): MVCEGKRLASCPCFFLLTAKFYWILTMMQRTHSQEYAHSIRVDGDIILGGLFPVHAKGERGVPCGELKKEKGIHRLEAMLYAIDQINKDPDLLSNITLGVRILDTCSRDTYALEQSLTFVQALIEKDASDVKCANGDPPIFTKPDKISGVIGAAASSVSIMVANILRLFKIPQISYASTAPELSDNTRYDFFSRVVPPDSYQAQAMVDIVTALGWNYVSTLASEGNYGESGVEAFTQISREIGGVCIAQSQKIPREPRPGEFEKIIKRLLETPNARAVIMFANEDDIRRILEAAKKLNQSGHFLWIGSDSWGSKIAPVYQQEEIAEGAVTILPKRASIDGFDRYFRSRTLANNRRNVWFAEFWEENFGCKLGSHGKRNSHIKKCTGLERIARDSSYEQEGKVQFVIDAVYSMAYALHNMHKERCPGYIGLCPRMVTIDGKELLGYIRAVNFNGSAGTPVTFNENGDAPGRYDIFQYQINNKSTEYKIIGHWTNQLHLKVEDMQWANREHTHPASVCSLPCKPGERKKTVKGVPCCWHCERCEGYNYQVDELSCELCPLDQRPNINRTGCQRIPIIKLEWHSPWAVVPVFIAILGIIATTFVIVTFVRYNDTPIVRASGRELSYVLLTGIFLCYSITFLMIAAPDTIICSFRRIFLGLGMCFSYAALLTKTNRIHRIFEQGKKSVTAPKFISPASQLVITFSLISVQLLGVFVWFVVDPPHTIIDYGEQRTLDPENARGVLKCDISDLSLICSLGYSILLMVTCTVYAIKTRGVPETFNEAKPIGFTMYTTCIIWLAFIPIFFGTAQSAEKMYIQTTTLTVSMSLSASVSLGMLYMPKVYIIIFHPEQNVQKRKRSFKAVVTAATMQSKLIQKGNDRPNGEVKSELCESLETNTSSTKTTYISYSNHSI

Question: Which z-score does the source give for `CCN(/C=N/c1sc2c(c1C#N)CCCCC2)CC` here?
Answer: -0.292

Question: Which z-score does the source give for `O=C(COc1ccccc1)NC1=NCCS1` here?
Answer: -0.0489

Question: How did the z-score turn out when `COc1ccc(S(=O)(=O)n2nc(C)cc2C)c(C)c1C` was run?
Answer: -0.246

Question: `COc1ccc2c(c1)c(=O)oc1cc(OCC(=O)NC3CCCCC3)ccc12` was tested. Which z-score did it give?
Answer: 0.0339

Question: For `CCC1(O)CC(C(=O)OC)=NN1C(=O)c1ccccc1` (stereo unspecified), which z-score is on record?
Answer: 0.602

Question: Which z-score does the source give for `c1coc(-c2nnc(NC3=NCCC3)o2)c1` here?
Answer: 1.08

Question: With `Cc1cccc(NC(=O)CN(c2ccc(C(C)C)cc2)S(=O)(=O)c2c(C)nn(C)c2C)n1` as the molecule, how does the z-score read?
Answer: 2.21

Question: Which z-score does the source give for `COC(=O)/C(=C/c1cccnc1)NC(=O)c1ccccc1` here?
Answer: -0.0328

Question: With `Cn1ncc(Cl)c1C(=O)Nc1ccncc1` as the molecule, how does the z-score read?
Answer: 0.243

Question: How did the z-score turn out when `COc1ccc(-c2nc(N)nc(C)c2Oc2ccccc2Br)c(O)c1` was run?
Answer: -0.381

Question: `COc1cccc(CNC(=O)C2(C)Oc3ccccc3NC2=O)c1` (stereo unspecified) was tested. Which z-score did it give?
Answer: -0.3

Question: With `O=S(=O)(NCCc1csc(-c2cccnc2)n1)c1ccc2c(c1)OCCO2` as the molecule, how does the z-score read?
Answer: -0.0667

Question: Which z-score does the source give for `O=C(Nc1ccc(N2CCCC2)c(S(=O)(=O)Nc2cccc(C(F)(F)F)c2)c1)c1cccs1` here?
Answer: -0.233

Question: `O=C(NCC1CCCO1)C(c1cccs1)N(C(=O)Cn1nnc(-c2cccs2)n1)C1CCCC1` (stereo unspecified) was tested. Which z-score did it give?
Answer: -0.378

Question: `CCN(CC)C(=O)N1c2ccccc2C=Cc2ccccc21` was tested. Which z-score did it give?
Answer: -0.214

Question: With `Cc1cc(NC(=O)CSc2nc(C(C)C)nc3sc4c(c23)CCCC4)no1` as the molecule, how does the z-score read?
Answer: -0.493

Question: With `COc1ccc2c(c1)c(=O)cc(-c1ccccc1)n2C` as the molecule, how does the z-score read?
Answer: -0.0758

Question: `CC1CC(C)CN(CCCNC(=O)CCNC(=O)Cn2ccc3ccccc3c2=O)C1` (stereo unspecified) was tested. Which z-score did it give?
Answer: -1.48

Question: `Cc1ccc(-c2ccc(/C=N/NC(=S)Nc3ccccc3)o2)cc1[N+](=O)[O-]` was tested. Which z-score did it give?
Answer: 0.442

Question: With `CC(C)c1nc(=S)n(-c2ccccc2)[nH]1` as the molecule, how does the z-score read?
Answer: 4.41 (active)

Question: For `Cc1cccc(OCC(O)CN2C(C)(C)CC(O)CC2(C)C)c1C` (stereo unspecified), which z-score is on record?
Answer: 1.1

Question: For `Cc1ccc(-c2cc(-c3ccccc3)[nH]c(=S)c2C#N)cc1`, which z-score is on record?
Answer: 3.09 (active)

Question: How did the z-score turn out when `COc1ccc(OCC(=O)Nc2ccccc2OC(F)F)cc1` was run?
Answer: 2.69

Question: With `CN1/C(=C\C(=S)NC(=O)c2cccc(Br)c2)C(C)(C)c2ccccc21` as the molecule, how does the z-score read?
Answer: -0.0589

Question: `C/C(=N\NC(=O)c1cc(Cl)ccc1O)c1ccc(Br)s1` was tested. Which z-score did it give?
Answer: 6.48 (active)

Question: With `CCC(C)n1ncn(-c2ccc(N3CCN(c4ccc(OC)cc4)CC3)cc2)c1=O` (stereo unspecified) as the molecule, how does the z-score read?
Answer: -0.724

Question: With `CC/C(=N\NC(=O)c1csc(C)c1C)c1cccs1` as the molecule, how does the z-score read?
Answer: 1.32

Question: `O=C1CC(c2ccc(S(=O)(=O)NCCOc3ccccc3)cc2)CN1` (stereo unspecified) was tested. Which z-score did it give?
Answer: 0.129

Question: `CCC(C)c1ccc(O)c(NC(=O)c2ncn[nH]2)c1` (stereo unspecified) was tested. Which z-score did it give?
Answer: -0.374

Question: `Cc1cccc(Nc2n[nH]c(C)c2[N+](=O)[O-])c1` was tested. Which z-score did it give?
Answer: 0.073

Question: Which z-score does the source give for `O=c1c2ccccc2[nH]c(=S)n1CCCN1CCOCC1` here?
Answer: 0.0674

Question: For `COc1ccccc1C(c1nnnn1CCc1ccccc1)N1CCN(c2ccccc2)CC1` (stereo unspecified), which z-score is on record?
Answer: -0.00308

Question: `COCC(C)n1c(C)cc(C(=O)CSc2ccc(NC(C)=O)cc2)c1C` (stereo unspecified) was tested. Which z-score did it give?
Answer: 0.445

Question: `O=C(Oc1ccnc2cc(Cl)ccc12)N1CCOCC1` was tested. Which z-score did it give?
Answer: -0.719

Question: `O=C(CC1Nc2ccccc2NC1=O)NCCc1ccccc1` (stereo unspecified) was tested. Which z-score did it give?
Answer: -0.0324

Question: For `COc1ccc(CCN(Cc2cccs2)S(=O)(=O)c2ccc(S(=O)(=O)N3CCC(C)CC3)cc2)cc1OC`, which z-score is on record?
Answer: -0.101

Question: With `Oc1c(CN2CCc3ccccc3C2)cc(Cl)c2cccnc12` as the molecule, how does the z-score read?
Answer: 2.72

Question: `COc1ccc(Cl)cc1C(=O)NNC(=S)NC(=O)c1cc(-c2ccc(Cl)cc2)nc2ccccc12` was tested. Which z-score did it give?
Answer: 0.219

Question: How did the z-score turn out when `CC(C/C=N/NC(=O)COc1cc(Cl)ccc1Cl)c1ccccc1` (stereo unspecified) was run?
Answer: -0.0205

Question: With `C/C(=N\NC(=O)COc1ccccc1F)c1cc2ccccc2o1` as the molecule, how does the z-score read?
Answer: -0.0133

Question: For `COc1cc2[nH]c(=S)nc(NCC3CCCO3)c2cc1OC` (stereo unspecified), which z-score is on record?
Answer: 0.919

Question: `O=C(CNC(=S)NC(=O)c1ccc(Cl)cc1)c1ccccc1` was tested. Which z-score did it give?
Answer: 1.87

Question: `CC(C)NC(=O)/C(=N\O)c1ccccc1` was tested. Which z-score did it give?
Answer: 0.0549

Question: For `Cc1cc(C)n(-c2ccc(Cl)c(C(=O)Nc3cc(C(F)(F)F)ccc3Cl)n2)n1`, which z-score is on record?
Answer: 0.25

Question: How did the z-score turn out when `Cc1ccc(OCC(=O)NNC(=O)C(=O)NC(C)(C)C)cc1` was run?
Answer: 2.61

Question: `O=C(NNC(=S)Nc1cccc(C(F)(F)F)c1)c1cccc(Cl)c1` was tested. Which z-score did it give?
Answer: 2.97

Question: For `O=C(CN1CCOCCOCCOCCOCC1)Nc1ccccc1`, which z-score is on record?
Answer: 0.356

Question: `COc1ccc(C2C3=C(CC(C)(C)CC3=O)Oc3ncn(Cc4ccccc4)c(=N)c32)cc1` (stereo unspecified) was tested. Which z-score did it give?
Answer: 2.84

Question: Which z-score does the source give for `O=C(/C=C/c1ccccc1)/C=C/c1ccccc1` here?
Answer: -0.389

Question: For `COc1ccc(N=c2oc3cc(O)ccc3cc2C(=O)NCC2CCCO2)c(OC)c1` (stereo unspecified), which z-score is on record?
Answer: -0.403

Question: For `COc1ccc(NC(=O)/C(Cl)=C(/Cl)S(=O)(=O)Cc2ccc(C)cc2)cn1`, which z-score is on record?
Answer: -0.418

Question: With `CCC(C)n1c(-c2ccco2)nc2nc3ccccc3nc21` (stereo unspecified) as the molecule, how does the z-score read?
Answer: -1.06

Question: Which z-score does the source give for `COc1cccc(/C(O)=C2/C(=O)C(=O)N(CCN(C)C)C2c2ccccn2)c1` (stereo unspecified) here?
Answer: -0.249

Question: `Cc1ccc(C)n1-c1ccc(C(=O)O)cc1` was tested. Which z-score did it give?
Answer: -1.12

Question: For `O=C(CN1C(=O)c2cccc3cccc1c23)NCc1ccc2c(c1)OCO2`, which z-score is on record?
Answer: -0.178

Question: For `O=C(c1cc2cc(Br)ccc2oc1=O)N1CCCC1`, which z-score is on record?
Answer: 0.0138

Question: For `CSc1nc(N2CCOCC2)c2c(c1C#N)CC(C)(C)OC2`, which z-score is on record?
Answer: 2.16

Question: With `Cc1ccc(-c2nnc3c4ccccc4c(C)nn23)cc1S(=O)(=O)N1CCN(C)CC1` as the molecule, how does the z-score read?
Answer: -0.999

Question: Which z-score does the source give for `CN1/C(=C/C2CC(=O)N(c3ccc([N+](=O)[O-])cc3)C2=O)C(C)(C)c2ccccc21` (stereo unspecified) here?
Answer: -0.329

Question: For `CCN(CC)c1ccc2cc(-c3nnc(-c4ccncc4)o3)c(=O)oc2c1`, which z-score is on record?
Answer: -1.17

Question: How did the z-score turn out when `CS(=O)(=O)NCc1csc(-c2ccccc2)n1` was run?
Answer: 2.26

Question: For `Cc1ccc(C(=O)NC(=S)Nc2ccccc2C(F)(F)F)c(C)c1`, which z-score is on record?
Answer: 0.996

Question: For `Clc1ccc2c(c1)-c1nnc(Br)n1-c1ccccc1S2`, which z-score is on record?
Answer: -4.38 (active)

Question: For `COc1cc(C(=O)NCC(=O)N/N=C/c2cccs2)cc(OC)c1OC`, which z-score is on record?
Answer: -0.174

Question: `Cc1ccnc(N(C(=O)c2cccs2)C(=O)c2cccs2)c1` was tested. Which z-score did it give?
Answer: -0.0449

Question: For `CCN(C(=O)COC(=O)c1cc(NS(=O)(=O)c2ccc(Cl)c([N+](=O)[O-])c2)ccc1O)C1CCCCC1`, which z-score is on record?
Answer: 2

Question: For `COc1ccc(C(C[N+](=O)[O-])c2c(C)[nH]c3ccccc23)cc1OC` (stereo unspecified), which z-score is on record?
Answer: -2.31

Question: With `O=C(Cn1nc(Cl)nc1Cl)c1cc2ccccc2oc1=O` as the molecule, how does the z-score read?
Answer: -0.931

Question: `Clc1cccc(-c2ccc(/C=N/n3cnnc3)o2)c1Cl` was tested. Which z-score did it give?
Answer: 8.91 (active)

Question: Which z-score does the source give for `Cn1c(NC(=O)COc2ccccc2)cc(=O)n(C)c1=O` here?
Answer: 0.597

Question: With `Cc1cc(Cl)ccc1OCC(=O)NC1CCCC1` as the molecule, how does the z-score read?
Answer: 0.0341
